# Source: PubChem BioAssay (EPA / NIEHS)
# “And” between values parts separate entries of the source, which are not always exact repeats. Identical values can stand only once. Records with an inconclusive call do not appear. More than one record can exist for a structure, and the calls need not agree. The source made the active and inactive calls. How the source made its calls: active means hit-call score of the fitted dose curve at least 0.9, where 1 is the maximum; inconclusive means response in the unintended direction; inactive means score below 0.9.
# Tests used:
# [1] = system: 5-hydroxytryptamine receptor 2C (pig); assay: NVS_GPCR_p5HT2C: NovaScreen (NVS) G Protein-Coupled Receptor Assay for pig Serotonin, 5-Hydroxytryptamine Receptor 2C (5HT2C) (AID 2283288)
# Summary of the method: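 Radioligand displacement on membranes from pig choroid plexus, detected by filter scintillation counting after 1 h. Tested first at a single 25 uM in duplicate, then in concentration-response for actives; DMSO served as baseline.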
# [2] = biological target: rat Adrenergic, Alpha 1, Non-selective Receptor (Adra1), Adra1a (gene 29412) (UniProt P43140); assay: NVS_GPCR_rAdra1_NonSelective: NovaScreen (NVS) G Protein-Coupled Receptor Assay for rat Adrenergic, Alpha 1, Non-selective Receptor (Adra1) (AID 2283289)
# Chain of rat Adrenergic, Alpha 1, Non-selective Receptor (Adra1), Adra1a (gene 29412) (P43140 whole entry, looked up): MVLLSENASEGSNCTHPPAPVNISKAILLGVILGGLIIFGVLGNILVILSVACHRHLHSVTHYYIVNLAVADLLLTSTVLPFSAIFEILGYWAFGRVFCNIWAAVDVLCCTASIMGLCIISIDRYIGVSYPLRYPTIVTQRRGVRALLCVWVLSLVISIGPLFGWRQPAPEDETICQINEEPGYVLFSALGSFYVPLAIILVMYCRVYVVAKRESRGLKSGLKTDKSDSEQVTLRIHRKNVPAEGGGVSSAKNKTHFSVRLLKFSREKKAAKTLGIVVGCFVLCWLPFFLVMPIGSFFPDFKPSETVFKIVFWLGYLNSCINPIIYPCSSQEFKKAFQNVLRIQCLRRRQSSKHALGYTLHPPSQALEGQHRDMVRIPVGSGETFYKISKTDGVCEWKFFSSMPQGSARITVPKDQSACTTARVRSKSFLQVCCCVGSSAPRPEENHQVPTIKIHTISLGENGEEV
# Summary of the method: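 Chemicals first screened in duplicate at 25 uM, then actives tested in concentration series up to 50 uM. Binding measured as displacement of radioligand from rat forebrain membrane receptors, 1 h, filtration with scintillation readout; DMSO baseline.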
# [3] = biological target: guinea pig Serotonin, 5-Hydroxytryptamine Receptor 4 (5HT4), HTR4 (gene 100135548) (UniProt O70528); assay: NVS_GPCR_g5HT4: NovaScreen (NVS) G Protein-Coupled Receptor Assay for guinea pig Serotonin, 5-Hydroxytryptamine Receptor 4 (5HT4) (AID 2283294)
# Chain of guinea pig Serotonin, 5-Hydroxytryptamine Receptor 4 (5HT4), HTR4 (gene 100135548) (O70528 whole entry, looked up): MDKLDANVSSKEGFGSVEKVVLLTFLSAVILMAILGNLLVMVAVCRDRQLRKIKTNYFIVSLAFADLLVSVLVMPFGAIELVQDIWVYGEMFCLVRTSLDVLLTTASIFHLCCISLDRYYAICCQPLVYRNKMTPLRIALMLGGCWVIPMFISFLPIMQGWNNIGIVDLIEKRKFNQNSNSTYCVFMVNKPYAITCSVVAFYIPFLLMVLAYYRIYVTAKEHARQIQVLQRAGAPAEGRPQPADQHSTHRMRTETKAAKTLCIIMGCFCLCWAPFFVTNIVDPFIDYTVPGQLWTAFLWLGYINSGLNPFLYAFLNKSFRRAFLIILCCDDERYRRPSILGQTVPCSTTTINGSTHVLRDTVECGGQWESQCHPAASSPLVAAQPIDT
# Summary of the method: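 Compounds first screened in duplicate at 25 uM, actives followed up in concentration series. Binding measured as displacement of specific radioligand from guinea pig striatal membranes, 1 h, filter-based scintillation read-out versus DMSO baseline.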
# [4] = biological target: rat Serotonin, 5-Hydroxytryptamine Receptor (5HT), Non-Selective Binding, Htr1a (gene 24473) (UniProt P19327); assay: NVS_GPCR_r5HT_NonSelective: NovaScreen (NVS) G Protein-Coupled Receptor Assay for rat Serotonin, 5-Hydroxytryptamine Receptor (5HT), Non-Selective Binding (AID 2283295)
# Chain of rat Serotonin, 5-Hydroxytryptamine Receptor (5HT), Non-Selective Binding, Htr1a (gene 24473) (P19327 whole entry, looked up): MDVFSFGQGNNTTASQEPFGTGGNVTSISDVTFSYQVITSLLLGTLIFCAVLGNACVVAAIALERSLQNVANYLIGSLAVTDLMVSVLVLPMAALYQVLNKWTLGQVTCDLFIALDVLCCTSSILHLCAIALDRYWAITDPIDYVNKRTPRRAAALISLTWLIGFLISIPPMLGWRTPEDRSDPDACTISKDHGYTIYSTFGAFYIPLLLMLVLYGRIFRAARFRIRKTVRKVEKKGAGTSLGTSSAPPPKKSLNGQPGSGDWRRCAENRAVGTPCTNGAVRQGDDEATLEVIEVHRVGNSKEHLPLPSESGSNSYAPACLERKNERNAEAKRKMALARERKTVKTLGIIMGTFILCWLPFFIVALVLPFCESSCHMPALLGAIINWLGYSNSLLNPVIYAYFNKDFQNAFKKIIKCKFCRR
# Summary of the method: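 Rat cortex membrane preparation incubated 1 h with radioligand and test chemical; bound radioactivity counted after filtration. Screening began in duplicate at 25 uM with concentration-series follow-up; fitting relative to DMSO.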
# [5] = biological target: rat Adrenergic, Alpha 1A Receptor (Adra1A), Adra1a (gene 29412) (UniProt P43140); assay: NVS_GPCR_rAdra1A: NovaScreen (NVS) G Protein-Coupled Receptor Assay for rat Adrenergic, Alpha 1A Receptor (Adra1A) (AID 2283296)
# Chain of rat Adrenergic, Alpha 1A Receptor (Adra1A), Adra1a (gene 29412) (P43140 whole entry, looked up): as the sequence (P43140 whole entry, looked up) above
# Summary of the method: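 Filter radiodetection after 1 h competitive binding on CEC-pretreated rat cortical membranes. Duplicate single-point screening at 25 uM; active chemicals retested across concentration series.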
# [6] = system: rat Adrenergic, Alpha 1B Receptor (Adra1B), gene 24173; assay: NVS_GPCR_rAdra1B: NovaScreen (NVS) G Protein-Coupled Receptor Assay for rat Adrenergic, Alpha 1B Receptor (Adra1B) (AID 2283297)
# Summary of the method: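 Filter-binding radioligand competition on membranes from rat liver, read after 1 h by scintillation counting. Single-concentration duplicate screen at 25 uM, followed by concentration-response on actives, normalised to DMSO.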
# [7] = biological target: rat Adrenergic Receptor, Alpha 2 (Adra2), Non-selective Binding, Adra2a (gene 25083) (UniProt P22909); assay: NVS_GPCR_rAdra2_NonSelective: NovaScreen (NVS) G Protein-Coupled Receptor Assay for rat Adrenergic Receptor, Alpha 2 (Adra2), Non-selective Binding (AID 2283299)
# Chain of rat Adrenergic Receptor, Alpha 2 (Adra2), Non-selective Binding, Adra2a (gene 25083) (P22909 whole entry, looked up): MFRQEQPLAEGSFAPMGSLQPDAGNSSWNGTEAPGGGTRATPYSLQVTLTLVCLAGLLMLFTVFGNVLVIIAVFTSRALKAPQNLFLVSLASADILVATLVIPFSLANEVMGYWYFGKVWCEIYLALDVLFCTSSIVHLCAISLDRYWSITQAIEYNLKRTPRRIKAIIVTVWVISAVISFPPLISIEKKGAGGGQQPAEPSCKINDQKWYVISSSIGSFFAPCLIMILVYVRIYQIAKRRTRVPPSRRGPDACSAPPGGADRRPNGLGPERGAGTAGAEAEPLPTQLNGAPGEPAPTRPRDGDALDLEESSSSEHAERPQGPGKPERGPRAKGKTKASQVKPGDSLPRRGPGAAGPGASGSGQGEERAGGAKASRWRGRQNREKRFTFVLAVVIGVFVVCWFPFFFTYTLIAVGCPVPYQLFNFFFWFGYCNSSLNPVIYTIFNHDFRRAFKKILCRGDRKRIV
# Summary of the method: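 Filter-based scintillation counting of radioligand binding to rat cortical membrane receptors, measured 1.25 hours post-dosing; loss of signal versus DMSO indicates displacement. Initial single-concentration duplicate at 25 uM, then concentration series.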
# Adra2b (gene 24174) = Adra2b (gene 24174) (UniProt P19328); assay: NVS_GPCR_rmAdra2B: NovaScreen (NVS) G Protein-Coupled Receptor Assay for hybird cells Adrenergic, Alpha 2B Receptor (Adra2B) (AID 2283306)
# Chain of Adra2b (gene 24174) (P19328 whole entry, looked up): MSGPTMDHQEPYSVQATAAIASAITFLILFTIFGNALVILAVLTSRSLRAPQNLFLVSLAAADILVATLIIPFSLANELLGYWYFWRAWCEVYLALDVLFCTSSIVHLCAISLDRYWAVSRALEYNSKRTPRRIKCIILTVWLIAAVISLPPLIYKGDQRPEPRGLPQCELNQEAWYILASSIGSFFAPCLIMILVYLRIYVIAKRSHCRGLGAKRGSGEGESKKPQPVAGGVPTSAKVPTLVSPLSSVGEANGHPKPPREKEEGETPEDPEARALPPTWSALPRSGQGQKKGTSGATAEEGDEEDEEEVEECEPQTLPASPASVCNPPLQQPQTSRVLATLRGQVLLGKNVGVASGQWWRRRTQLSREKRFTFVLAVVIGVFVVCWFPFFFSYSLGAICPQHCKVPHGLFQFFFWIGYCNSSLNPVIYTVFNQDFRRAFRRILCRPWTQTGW
# Summary of the method: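 Compounds screened first at 25 uM in duplicate, with actives followed up in concentration-response; specific radioligand displacement from hybrid neuroglioma/blastoma cell membrane preparations measured by filter scintillation counting after 1 h, normalized to DMSO.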
# [8] = biological target: rat Opioid Receptor, Non-selective Sodium (Na+) Binding, Oprm1 (gene 25601) (UniProt P33535); assay: NVS_GPCR_rOpiate_NonSelectiveNa: NovaScreen (NVS) G Protein-Coupled Receptor Assay for rat Opioid Receptor, Non-selective Sodium (Na+) Binding (AID 2283311)
# Chain of rat Opioid Receptor, Non-selective Sodium (Na+) Binding, Oprm1 (gene 25601) (P33535 whole entry, looked up): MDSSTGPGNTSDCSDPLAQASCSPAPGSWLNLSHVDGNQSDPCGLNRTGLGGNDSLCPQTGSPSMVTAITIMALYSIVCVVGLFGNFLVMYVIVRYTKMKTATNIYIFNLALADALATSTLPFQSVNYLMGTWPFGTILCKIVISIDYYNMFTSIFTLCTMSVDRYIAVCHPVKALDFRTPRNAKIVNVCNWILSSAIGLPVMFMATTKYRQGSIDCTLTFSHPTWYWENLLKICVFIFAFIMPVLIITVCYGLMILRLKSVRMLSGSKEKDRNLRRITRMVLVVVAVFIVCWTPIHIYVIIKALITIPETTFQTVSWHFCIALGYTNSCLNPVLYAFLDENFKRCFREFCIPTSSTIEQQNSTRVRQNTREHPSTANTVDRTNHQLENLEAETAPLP
# Summary of the method: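 Filtration radioligand binding on rat forebrain membrane preparations, read 1.5 h after dosing. Single-concentration 25 µM primary screen in duplicate, followed by singleton concentration series to 50 µM max for actives; DMSO baseline.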
# [9] = biological target: human Opioid Receptor Mu (Opiate Mu), OPRM1 (gene 4988) (UniProt P35372); assay: NVS_GPCR_hOpiate_mu: NovaScreen (NVS) G Protein-Coupled Receptor Assay for human Opioid Receptor Mu (Opiate Mu) (AID 2283290);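 further: hits lower bound tracer signal versus DMSO meaning displacement of the ligand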
# Chain of human Opioid Receptor Mu (Opiate Mu), OPRM1 (gene 4988) (P35372 whole entry, looked up): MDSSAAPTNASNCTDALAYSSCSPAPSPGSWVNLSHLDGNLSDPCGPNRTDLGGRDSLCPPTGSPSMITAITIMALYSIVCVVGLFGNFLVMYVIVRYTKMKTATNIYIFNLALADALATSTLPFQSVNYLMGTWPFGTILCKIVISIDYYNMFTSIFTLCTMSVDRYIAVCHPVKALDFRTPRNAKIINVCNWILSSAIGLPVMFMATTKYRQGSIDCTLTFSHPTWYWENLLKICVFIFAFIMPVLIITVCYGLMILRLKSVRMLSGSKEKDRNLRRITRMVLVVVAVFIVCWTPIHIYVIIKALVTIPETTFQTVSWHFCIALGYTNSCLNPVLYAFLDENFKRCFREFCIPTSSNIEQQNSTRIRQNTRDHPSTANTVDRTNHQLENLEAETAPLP
# Summary of the method: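 CHO-derived receptor protein, cell-free; radioligand displacement, filtration + scintillation counting, read at 2.5 h. DMSO = negative control/baseline. Primary: 25 uM single conc, duplicate; secondary: concentration series.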
# [10] = system: rabbit Platelet Activating Factor Receptor (PAF), gene 100354046; assay: NVS_GPCR_rabPAF: NovaScreen (NVS) G Protein-Coupled Receptor Assay for rabbit Platelet Activating Factor Receptor (PAF) (AID 2283287)
# Summary of the method: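 Rabbit platelet membrane preparation; radioligand displacement read by filter-based scintillation counting 1 h after dosing, loss of signal versus DMSO. Primary screen in duplicate at 25 uM, actives followed up in concentration series.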
# [11] = biological target: guinea pig Bradykinin Receptor B2 (BK2), BDKRB2 (gene 100135486) (UniProt O70526); assay: NVS_GPCR_gBK2: NovaScreen (NVS) G Protein-Coupled Receptor Assay for guinea pig Bradykinin Receptor B2 (BK2) (AID 2283292)
# Summary of the method: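 Guinea pig ileum membrane preparation incubated 1 h with radioligand and test chemical; bound counts measured after filtration. Primary duplicate screening at 25 uM, then singleton concentration series with a 50 uM top dose; DMSO as baseline.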
# [12] = biological target: rat Neurokinin-1 Receptor (NK1), Tacr1 (gene 24807) (UniProt P14600); assay: NVS_GPCR_rNK1: NovaScreen (NVS) G Protein-Coupled Receptor Assay for rat Neurokinin-1 Receptor (NK1) (AID 2283309)
# Chain of rat Neurokinin-1 Receptor (NK1), Tacr1 (gene 24807) (P14600 whole entry, looked up): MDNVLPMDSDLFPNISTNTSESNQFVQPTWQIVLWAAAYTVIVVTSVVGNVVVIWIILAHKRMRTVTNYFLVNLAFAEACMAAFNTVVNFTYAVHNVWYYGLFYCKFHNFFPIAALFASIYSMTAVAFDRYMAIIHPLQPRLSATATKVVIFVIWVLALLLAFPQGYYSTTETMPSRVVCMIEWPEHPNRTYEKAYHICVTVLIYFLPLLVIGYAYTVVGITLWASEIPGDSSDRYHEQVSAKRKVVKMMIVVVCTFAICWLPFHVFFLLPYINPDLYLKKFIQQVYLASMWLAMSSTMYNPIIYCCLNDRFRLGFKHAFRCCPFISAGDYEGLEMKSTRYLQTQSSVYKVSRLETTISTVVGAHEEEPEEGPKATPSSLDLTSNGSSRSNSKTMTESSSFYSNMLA
# Summary of the method: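 Competitive radioligand binding to NK1 in rat submaxillary membranes, 1 h incubation, filtration and scintillation read-out. Compounds first screened at 25 uM in duplicate, then concentration-response for actives; signal loss relative to DMSO.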
# [13] = biological target: rat Gamma-Aminobutyric Acid Type B Receptor (GABBR), Gabbr1 (gene 81657) (UniProt Q9Z0U4); assay: NVS_GPCR_rGABBR: NovaScreen (NVS) G Protein-Coupled Receptor Assay for rat Gamma-Aminobutyric Acid Type B Receptor (GABBR) (AID 2283301)
# Summary of the method: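 Rat cortical membrane preparation, competitive radioligand binding for 1 h with filtration and scintillation readout. Actives from duplicate single-point 25 uM screening proceeded to concentration series with 50 uM top concentration.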
# [14] = biological target: rat Somatostatin Receptor (SST), Sstr1 (gene 25033) (UniProt P28646); assay: NVS_GPCR_rSST: NovaScreen (NVS) G Protein-Coupled Receptor Assay for rat Somatostatin Receptor (SST) (AID 2283314)
# Chain of rat Somatostatin Receptor (SST), Sstr1 (gene 25033) (P28646 whole entry, looked up): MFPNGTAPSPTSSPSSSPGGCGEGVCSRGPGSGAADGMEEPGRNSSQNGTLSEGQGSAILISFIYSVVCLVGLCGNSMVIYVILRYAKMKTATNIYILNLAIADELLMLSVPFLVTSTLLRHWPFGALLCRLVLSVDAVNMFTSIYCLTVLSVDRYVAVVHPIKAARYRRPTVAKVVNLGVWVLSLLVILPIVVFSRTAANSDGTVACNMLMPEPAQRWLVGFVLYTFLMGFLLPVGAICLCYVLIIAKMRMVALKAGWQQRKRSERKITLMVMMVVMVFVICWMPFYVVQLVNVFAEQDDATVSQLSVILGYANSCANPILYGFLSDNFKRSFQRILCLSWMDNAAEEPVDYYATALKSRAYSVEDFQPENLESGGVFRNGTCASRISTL
# Summary of the method: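 Single-concentration duplicate screen (25 uM), then concentration-response up to 50 uM for chemicals passing a threshold such as 30% inhibition. Membranes came from rat forebrain. Binding was measured 1 h post-dose by filter radiodetection and scintillation, relative to DMSO.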
# [15] = biological target: rat Adrenergic Receptor, Beta (Adrb), Non-selective Binding, Adrb1 (gene 24925) (UniProt P18090); assay: NVS_GPCR_rAdrb_NonSelective: NovaScreen (NVS) G Protein-Coupled Receptor Assay for rat Adrenergic Receptor, Beta (Adrb), Non-selective Binding (AID 2283298)
# Summary of the method: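 Rat cortical membranes incubated 1 h with beta-adrenergic radioligand and test chemical; bound ligand measured by filtration and scintillation counting. Screen at 25 uM duplicate, then concentration series with 50 uM maximum; loss of signal versus DMSO.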
# [16] = biological target: rat Neurokinin-3 Receptor (NK3), Tacr3 (gene 24808) (UniProt P16177); assay: NVS_GPCR_rNK3: NovaScreen (NVS) G Protein-Coupled Receptor Assay for rat Neurokinin-3 Receptor (NK3) (AID 2283310)
# Chain of rat Neurokinin-3 Receptor (NK3), Tacr3 (gene 24808) (P16177 whole entry, looked up): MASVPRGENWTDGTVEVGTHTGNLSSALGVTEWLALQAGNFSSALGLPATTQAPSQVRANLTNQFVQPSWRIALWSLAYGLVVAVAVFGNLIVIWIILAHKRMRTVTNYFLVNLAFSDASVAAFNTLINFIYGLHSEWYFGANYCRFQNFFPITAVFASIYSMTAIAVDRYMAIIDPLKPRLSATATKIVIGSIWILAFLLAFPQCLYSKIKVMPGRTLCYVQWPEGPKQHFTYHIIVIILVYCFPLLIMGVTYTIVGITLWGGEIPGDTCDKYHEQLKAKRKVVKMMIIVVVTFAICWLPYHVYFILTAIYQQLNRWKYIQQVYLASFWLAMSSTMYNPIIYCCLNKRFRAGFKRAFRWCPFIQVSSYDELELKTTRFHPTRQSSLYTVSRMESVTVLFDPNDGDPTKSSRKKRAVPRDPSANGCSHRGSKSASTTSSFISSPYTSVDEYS
# Summary of the method: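 Filter-based radioligand displacement on rat cortex membrane preparations, read by scintillation 2 h post-dose. Chemicals first tested in duplicate at 25 uM; actives followed up in concentration series with a 50 uM maximum.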
# [17] = biological target: mouse Cholecystokinin, CCK2 Receptor (CCKB), Cckbr (gene 12426) (UniProt P56481); assay: NVS_GPCR_mCKKBCentral: NovaScreen (NVS) G Protein-Coupled Receptor Assay for mouse Cholecystokinin, CCK2 Receptor (CCKB) (AID 2283293)
# Summary of the method: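 Mouse forebrain membrane preparation incubated 2 h with chemical and radioligand; bound radioactivity counted after filtration. Single-concentration duplicate screen at 25 uM, then concentration series to 50 uM max for hits, DMSO as baseline.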
# [18] = biological target: rat Histamine Receptor (H3), Hrh3 (gene 85268) (UniProt Q9QYN8); assay: NVS_GPCR_rH3: NovaScreen (NVS) G Protein-Coupled Receptor Assay for rat Histamine Receptor (H3) (AID 2283303)
# Summary of the method: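 Filter-binding radioligand competition on rat forebrain membranes, 1 h incubation; compounds screened at 25 µM in duplicate and followed in concentration series to 50 µM, loss of bound signal vs DMSO.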
structure (smiles),measurement,setting,value
CCc1nc(N)nc(N)c1-c1ccc(Cl)cc1,AC50,[1],7.09 µM (active)
same,AC50,[2],8.12 µM (active)
same,AC50,[3],4.48 µM (active)
same,AC50,[4],11.6 µM (active)
same,AC50,[5],2.37 µM (active)
same,AC50,[6],4.4 µM (active)
same,AC50,[7],6.56 µM (active)
same,AC50,Adra2b (gene 24174),5.45 µM (active)
same,outcome,[8],inactive
NC(=Nc1ccccc1)Nc1ccccc1,outcome,[2],inactive
same,AC50,[5],8.43 µM (active)
same,outcome,[7],inactive
same,AC50,Adra2b (gene 24174),11.7 µM (active)
C=CCc1ccc(OC)c(OC)c1,outcome,[1],inactive
CCCCC(CC)COP(=O)(OCC(CC)CCCC)OCC(CC)CCCC (stereo not drawn),outcome,[9],inactive
S=c1[nH]c2ccccc2s1,outcome,[1],inactive
same,outcome,[9],inactive
CCN(CC)CCOc1ccc(C(=C(Cl)c2ccccc2)c2ccccc2)cc1,AC50,[10],4.76 µM (active)
same,AC50,[1],21 µM (active) and 5.8 µM (active) and 15.9 µM (active)
same,AC50,[2],7.75 µM (active)
same,outcome,[11],inactive
same,AC50,[3],11.4 µM (active)
same,AC50,[4],21 µM (active)
same,AC50,[5],21 µM (active)
same,AC50,[6],21 µM (active)
same,AC50,Adra2b (gene 24174),16 µM (active)
same,AC50,[12],21 µM (active)
same,AC50,[8],21 µM (active)
CC(=O)O[C@]1(C(C)=O)CC[C@H]2[C@@H]3C=C(Cl)C4=CC(=O)[C@@H]5C[C@@H]5[C@]4(C)[C@H]3CC[C@@]21C,AC50,[9],474 nM (active) and 612 nM (active)
same,outcome,[9],inactive
O=Cc1ccccc1C=O,outcome,[6],inactive
NC=O,outcome,[12],inactive
Cc1cc(SC2=C(O)C[C@@](CCc3ccc(N)cc3)(C(C)C)OC2=O)c(C(C)(C)C)cc1CO,outcome,[4],inactive
same,outcome,[5],inactive
same,outcome,[13],inactive
same,outcome,Adra2b (gene 24174),inactive
same,outcome,[8],inactive
same,AC50,[14],17.2 µM (active)
C/C=C/c1ccc(OC)cc1,AC50,[15],0.28 µM (active)
O=C1OC(c2ccc(O)cc2)(c2ccc(O)cc2)c2ccccc21,AC50,[8],0.604 µM (active)
COc1ccc(OC(F)(F)F)cc1CN[C@H]1CCCN[C@H]1c1ccccc1,AC50,[9],7.3 µM (active)
same,AC50,[3],12.2 µM (active)
same,AC50,[4],12.1 µM (active)
same,AC50,[5],25 µM (active)
same,AC50,[6],14.8 µM (active)
same,AC50,[7],13.1 µM (active)
same,AC50,Adra2b (gene 24174),9.2 µM (active)
same,AC50,[16],12.5 µM (active)
same,outcome,[8],inactive
same,AC50,[14],8.11 µM (active)
Cc1cn([C@H]2C=C[C@@H](CO)O2)c(=O)[nH]c1=O,outcome,[11],inactive
Cc1ccc(-c2cc(C(F)(F)F)nn2-c2ccc(S(N)(=O)=O)cc2)cc1,outcome,Adra2b (gene 24174),inactive
same,outcome,[8],inactive
CCCCCCCCCCCCCCOS(=O)(=O)O,AC50,[9],8.03 µM (active)
same,AC50,[6],20.9 µM (active)
CCCCc1nc2cccnc2n1Cc1ccc(-c2ccccc2-c2nnn[nH]2)cc1,AC50,[17],15.4 µM (active)
same,outcome,[4],inactive
same,outcome,[12],inactive
same,AC50,[16],5.16 µM (active)
CCCCCCC(C=O)=Cc1ccccc1,outcome,[14],inactive
CC(C)c1cccc(C(C)C)c1,outcome,[3],inactive
CN(C)CCCN(C)CCCN(C)C,outcome,[3],inactive
same,outcome,[6],inactive
same,AC50,[18],25 µM (active)
NCCOCCOCCN,outcome,[13],inactive
CC(C)COC(=O)CCCCC(=O)OCC(C)C,outcome,[3],inactive
Cc1occc(=O)c1O,outcome,[9],inactive
Oc1ccc(O)cc1,AC50,[9],15.3 µM (active)
Cc1c(C)c2c(c(C)c1O)CCC(C)(COc1ccc(CC3SC(=O)NC3=O)cc1)O2 (stereo not drawn),outcome,[8],inactive
CC(C)NCC(O)c1ccc(O)c(O)c1 (stereo not drawn),outcome,[6],inactive
CCCCCCCCCC[N+](C)(C)[O-],outcome,[15],inactive
same,outcome,[16],inactive
CC(=O)CC(c1ccccc1)c1c(O)c2ccccc2oc1=O (stereo not drawn),outcome,[3],inactive
